Source: PubChem BioAssay (EPA / NIEHS)
Records with an inconclusive call do not appear. Activity calls are given as the source filed them. How the source made its calls: active means hit-call score of the fitted dose curve at least 0.9, where 1 is the maximum; inconclusive means response in the unintended direction; inactive means score below 0.9.

biological target: guinea pig Sigma Receptor, Non-selective Binding, SIGMAR1 (gene 100135589) (UniProt Q60492); experiment: NVS_OR_gSIGMA_NonSelective: NovaScreen (NVS) Nuclear Receptor Binding Assay for guinea pig Sigma Receptor, Non-selective Binding (AID 2283367)
Procedure, shortened: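 Radioligand displacement on guinea pig brain membranes, read by filter-based scintillation counting 1 h after dosing. Loss of signal versus DMSO; initial duplicate single-point screen at 25 uM, actives followed in concentration series.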

Sequence of guinea pig Sigma Receptor, Non-selective Binding, SIGMAR1 (gene 100135589) (Q60492 whole entry, looked up): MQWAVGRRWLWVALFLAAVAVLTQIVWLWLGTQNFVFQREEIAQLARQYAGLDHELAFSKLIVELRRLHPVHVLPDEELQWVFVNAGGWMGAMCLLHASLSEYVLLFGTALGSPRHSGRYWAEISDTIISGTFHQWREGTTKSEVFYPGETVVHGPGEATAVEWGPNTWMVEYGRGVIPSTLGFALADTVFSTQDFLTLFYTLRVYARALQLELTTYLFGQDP

Row | Structure (SMILES) | AC50 | outcome
1 | O=P(c1ccccc1)(c1ccccc1)c1ccccc1 | 6.83 µM (active) | 
2 | O=C=NC1CCC(CC2CCC(N=C=O)CC2)CC1 (configuration not stated) | 16.5 µM (active) | 
3 | c1ccc2sc(SN(C3CCCCC3)C3CCCCC3)nc2c1 | 5.3 µM (active) | 
4 | CC(C)=CCO |  | inactive
5 | CCn1c2ccccc2c2cc(N)ccc21 | 12.3 µM (active) | 

biological target: Peroxisome proliferator-activated receptor gamma (Homo sapiens) (UniProt P37231); experiment: NVS_NR_hPPARg: NovaScreen (NVS) Nuclear Receptor Binding Assay for human Peroxisome Proliferator-activated Receptor gamma (PPARg) (AID 2283370)
Procedure, shortened: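 Fluorescence polarization readout of ligand binding to extracted human PPARg, measured at 2 h. Duplicate single-point screen at 25 uM, then concentration-series retesting; activity defined as signal loss versus DMSO.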

Sequence of Peroxisome proliferator-activated receptor gamma (Homo sapiens) (P37231 whole entry, looked up): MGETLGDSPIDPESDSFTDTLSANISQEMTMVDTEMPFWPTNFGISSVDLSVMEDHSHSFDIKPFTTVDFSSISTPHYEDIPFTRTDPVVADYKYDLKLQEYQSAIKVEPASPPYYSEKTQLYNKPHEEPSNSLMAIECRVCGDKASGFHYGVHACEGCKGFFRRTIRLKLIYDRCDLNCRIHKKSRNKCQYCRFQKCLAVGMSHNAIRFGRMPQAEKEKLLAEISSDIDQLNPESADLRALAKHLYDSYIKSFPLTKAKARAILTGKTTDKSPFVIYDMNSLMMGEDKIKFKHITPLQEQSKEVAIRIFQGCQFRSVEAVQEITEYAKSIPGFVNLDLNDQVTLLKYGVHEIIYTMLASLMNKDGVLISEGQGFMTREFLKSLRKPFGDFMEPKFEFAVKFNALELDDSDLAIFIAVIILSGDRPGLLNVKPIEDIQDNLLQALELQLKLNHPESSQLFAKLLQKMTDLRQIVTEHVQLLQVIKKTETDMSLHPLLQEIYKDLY

Row | Structure (SMILES) | outcome
6 | OCCN1CCNCC1 | inactive
7 | CCCCCCCCCCCCCC(=O)O | inactive
8 | O=C[C@@H](O)[C@H](O)[C@H](O)CO | inactive
9 | CCCCC(CC)COC(=O)/C=C\C(=O)OCC(CC)CCCC (configuration not stated) | inactive
10 | O=C1C(c2[nH]c3ccc(S(=O)(=O)O)cc3c2O)=Nc2ccc(S(=O)(=O)O)cc21 | inactive
11 | O=C(Oc1ccccc1)c1ccc(O)cc1 | inactive
12 | COC(C)CCO (configuration not stated) | inactive
13 | CC(C)CCCCCCCOC(=O)c1ccc(C(=O)OCCCCCCCC(C)C)c(C(=O)OCCCCCCCC(C)C)c1 | inactive
14 | BrC1CCC(Br)C(Br)CCC(Br)C(Br)CCC1Br (configuration not stated) | inactive
15 | CCCCCC(CO)CCC (configuration not stated) | inactive
16 | c1ccc(CCCc2ccccn2)cc1 | inactive
17 | CCCCCCCCCCCCCCCC(=O)O | inactive
18 | OC1OC[C@@H](O)[C@H](O)[C@H]1O (some centres not stated) | inactive

biological target: human Dopamine Transporter (DAT), SLC6A3 (gene 6531) (UniProt Q01959); experiment: NVS_TR_hDAT: NovaScreen (NVS) Transporter Assay for human Dopamine Transporter (DAT) (AID 2283374);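 further: activity means loss of bound radioligand signal relative to DMSO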
Procedure, shortened: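 Cell-free radioligand displacement binding at human DAT, 1 h after dosing, with filtration and scintillation counting. Primary screen in duplicate at 25 uM, actives then in concentration series. Loss of bound signal versus DMSO scored.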

Sequence of human Dopamine Transporter (DAT), SLC6A3 (gene 6531) (Q01959 whole entry, looked up): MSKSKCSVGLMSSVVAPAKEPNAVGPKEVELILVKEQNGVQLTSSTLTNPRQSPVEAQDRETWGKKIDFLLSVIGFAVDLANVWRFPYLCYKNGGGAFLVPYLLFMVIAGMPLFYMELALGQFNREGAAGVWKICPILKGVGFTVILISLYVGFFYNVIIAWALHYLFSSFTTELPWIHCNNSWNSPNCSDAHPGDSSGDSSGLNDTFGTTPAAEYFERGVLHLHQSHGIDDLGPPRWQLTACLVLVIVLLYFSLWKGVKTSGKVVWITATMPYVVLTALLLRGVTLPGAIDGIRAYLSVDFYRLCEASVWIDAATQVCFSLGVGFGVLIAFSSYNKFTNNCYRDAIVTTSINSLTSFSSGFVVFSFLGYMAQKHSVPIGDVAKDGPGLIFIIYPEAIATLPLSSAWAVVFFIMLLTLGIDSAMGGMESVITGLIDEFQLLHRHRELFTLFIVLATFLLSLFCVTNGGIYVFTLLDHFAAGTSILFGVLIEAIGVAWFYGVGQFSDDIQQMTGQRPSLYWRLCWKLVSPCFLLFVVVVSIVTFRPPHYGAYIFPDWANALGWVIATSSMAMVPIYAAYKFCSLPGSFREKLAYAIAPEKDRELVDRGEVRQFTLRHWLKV

Row | Structure (SMILES) | AC50 | outcome
19 | CNC[C@H](O)c1cccc(O)c1 | 25 µM (active) | 
20 | O=C(Cl)c1cccc(C(=O)Cl)c1 |  | inactive
21 | Cc1ccc(O)c(C(C)(C)C)c1 | 25 µM (active) | 

biological target: rat Serotonin Transporter (SERT), Slc6a4 (gene 25553) (UniProt P31652); experiment: NVS_TR_rSERT: NovaScreen (NVS) Transporter Assay for rat Serotonin Transporter (SERT) (AID 2283375)
Procedure, shortened: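 Radioligand binding with competitive displacement on rat forebrain membrane preparations, counted by filtration and scintillation after 1 h. Primary single-point duplicates at 25 uM; active chemicals followed up in concentration-response. DMSO served as baseline.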

Sequence of rat Serotonin Transporter (SERT), Slc6a4 (gene 25553) (P31652 whole entry, looked up): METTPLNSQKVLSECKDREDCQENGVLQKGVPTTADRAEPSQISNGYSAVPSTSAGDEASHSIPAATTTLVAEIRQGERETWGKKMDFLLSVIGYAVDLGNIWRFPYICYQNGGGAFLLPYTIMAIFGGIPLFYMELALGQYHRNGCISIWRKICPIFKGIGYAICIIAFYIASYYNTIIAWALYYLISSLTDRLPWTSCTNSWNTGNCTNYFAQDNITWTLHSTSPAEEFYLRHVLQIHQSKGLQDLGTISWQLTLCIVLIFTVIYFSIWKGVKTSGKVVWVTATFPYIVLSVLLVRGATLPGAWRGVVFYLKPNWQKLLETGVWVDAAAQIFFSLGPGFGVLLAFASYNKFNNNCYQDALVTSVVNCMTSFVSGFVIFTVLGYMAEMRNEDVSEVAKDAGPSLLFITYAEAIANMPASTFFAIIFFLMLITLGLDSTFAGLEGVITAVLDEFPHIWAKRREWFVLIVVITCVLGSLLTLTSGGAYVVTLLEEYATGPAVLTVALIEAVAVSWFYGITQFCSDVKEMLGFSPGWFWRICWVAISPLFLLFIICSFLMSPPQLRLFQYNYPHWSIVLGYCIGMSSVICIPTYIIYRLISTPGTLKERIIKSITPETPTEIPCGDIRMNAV

Row | Structure (SMILES) | outcome | AC50
22 | Cc1cccc(C)c1C | inactive | 
23 | O=C=NC1CCC(CC2CCC(N=C=O)CC2)CC1 (configuration not stated) | inactive | 
24 | CCn1c2ccccc2c2cc(N)ccc21 |  | 39.3 µM (active)

biological target: human Norepinephrine Transporter (NET), SLC6A2 (gene 6530) (UniProt P23975); experiment: NVS_TR_hNET: NovaScreen (NVS) Transporter Assay for human Norepinephrine Transporter (NET) (AID 2283377);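 on AC50: displacement of radioligand from human NET seen as loss of scintillation signal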
Procedure, shortened: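 Cell-free radioligand binding using CHO-derived membrane protein expressing human NET, read by filter scintillation counting 1 h after dosing; loss of signal vs DMSO. Initial duplicate screen at 25 uM, actives retested in concentration series.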

Sequence of human Norepinephrine Transporter (NET), SLC6A2 (gene 6530) (P23975 whole entry, looked up): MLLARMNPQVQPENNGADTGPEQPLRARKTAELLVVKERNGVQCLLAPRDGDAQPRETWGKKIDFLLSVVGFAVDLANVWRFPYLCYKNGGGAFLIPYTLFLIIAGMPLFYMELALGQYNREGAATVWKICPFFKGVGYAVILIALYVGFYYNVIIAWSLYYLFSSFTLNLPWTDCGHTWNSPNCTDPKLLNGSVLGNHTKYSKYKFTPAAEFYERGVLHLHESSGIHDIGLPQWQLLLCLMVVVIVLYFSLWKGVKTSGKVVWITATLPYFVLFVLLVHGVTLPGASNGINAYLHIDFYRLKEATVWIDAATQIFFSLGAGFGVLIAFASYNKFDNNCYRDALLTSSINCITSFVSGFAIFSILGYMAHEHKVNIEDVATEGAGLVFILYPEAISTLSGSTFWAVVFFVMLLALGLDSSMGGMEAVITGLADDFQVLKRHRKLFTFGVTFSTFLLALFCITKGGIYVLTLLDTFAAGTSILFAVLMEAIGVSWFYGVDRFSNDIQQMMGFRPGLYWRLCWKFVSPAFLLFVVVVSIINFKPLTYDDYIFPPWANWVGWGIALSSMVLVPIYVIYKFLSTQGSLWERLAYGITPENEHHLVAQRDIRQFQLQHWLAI

Row | Structure (SMILES) | outcome | AC50
25 | Nc1cc([N+](=O)[O-])ccc1Cl | inactive | 
26 | CCn1c2ccccc2c2cc(N)ccc21 |  | 12.3 µM (active)
27 | COc1cc2ncnc(Nc3cccc(Cl)c3)c2cc1OC |  | 1.77 µM (active)
